# PNC assembly inh = blocks assembly of the perinucleolar compartment | PC3M PTB-GFP, PNC prevalence imaging, 16 h; active compounds read low | activity change (PNC), negative = inhibition, % at 10 µM | 140,000 tested, 3.1% active | AID 2417;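 active = readout at or below -70, meaning at least 70% loss of cells showing the perinucleolar compartment, a nuclear body marking cancer cells; inconclusive = readout between -30 and a set limit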;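 also: plate controls were DMSO wells for no effect and camptothecin positive control wells for full effect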
#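 PC3M cells stably expressing PTB-GFP, 750–1000 cells/well, treated 16 h at 37 °C with compound (23 nl of library stock), in duplicate. After paraformaldehyde fixation and Hoechst stain, imaged at 20x; PNC prevalence scored by image analysis.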
# ALDH1A1 inh = inhibitors of human aldehyde dehydrogenase 1A1 | P00352 | Purified ALDH1A1, NADH fluorescence, propionaldehyde substrate | Potency, µM (top dose mostly 75.3 µM), for the others: at the top dose activity, negative = inhibition, most hits filed as inhibitors | 220,000 tested, 7.3% active;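 also: potency is read from the fitted curve at half-maximal effect; plate controls were no enzyme wells and a reference inhibitor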
# 12-hLO inh = blocks human 12-lipoxygenase activity. P18054. Potency, µM (series often up to 57.1 µM), for inactives: top-dose activity change, negative = inhibition, most hits filed as inhibitors. purified 12-hLO, xylenol orange hydroperoxide absorbance. 150,000 tested, 0.12% active. AID 1452; active = well fitted inhibition curve with a large enough effect; inconclusive = small, poorly fitted or top-dose-only effect; also: potency is read from the fitted curve at half-maximal effect; nearly all actives have a fitted effect of over 55% in size
# Target sequence (P18054 whole entry, looked up): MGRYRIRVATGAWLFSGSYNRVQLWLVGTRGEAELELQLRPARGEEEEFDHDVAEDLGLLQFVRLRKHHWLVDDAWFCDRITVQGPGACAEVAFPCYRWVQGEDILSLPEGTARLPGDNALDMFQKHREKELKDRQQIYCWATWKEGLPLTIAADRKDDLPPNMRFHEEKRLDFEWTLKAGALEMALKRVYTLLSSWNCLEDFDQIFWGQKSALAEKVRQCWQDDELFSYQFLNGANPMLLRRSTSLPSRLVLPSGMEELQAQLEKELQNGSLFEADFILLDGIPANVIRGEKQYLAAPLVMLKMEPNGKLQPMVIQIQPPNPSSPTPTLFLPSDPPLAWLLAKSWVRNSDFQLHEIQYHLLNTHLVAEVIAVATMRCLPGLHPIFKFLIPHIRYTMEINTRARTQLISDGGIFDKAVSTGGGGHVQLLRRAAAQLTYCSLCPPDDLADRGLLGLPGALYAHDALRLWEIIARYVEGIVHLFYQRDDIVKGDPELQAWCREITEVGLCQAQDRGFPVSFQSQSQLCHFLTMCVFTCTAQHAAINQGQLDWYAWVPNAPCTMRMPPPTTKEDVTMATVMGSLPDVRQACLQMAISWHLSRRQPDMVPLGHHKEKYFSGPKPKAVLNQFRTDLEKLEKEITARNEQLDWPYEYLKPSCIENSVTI
#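 Xylenol orange chromogenic assay: hydroperoxide from 12hLO oxidises Fe(II), giving red-shifted Fe(III)-XO absorbance. Conditions: 150 nM enzyme, 40 uM arachidonic acid, 25 mM Hepes pH 7.0, 0.01% Triton X-100, 30 min, room temperature.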
# HPGD block = inhibitors of human 15-hydroxyprostaglandin dehydrogenase (HPGD); P15428; purified HPGD, NADH fluorescence kinetic, PGE2 substrate; Potency, µM, for inactives: at the top dose activity change, negative = inhibition, most hits filed as inhibitors; 150,000 tested, 4.3% active; also: potency is read from the fitted curve at half-maximal effect
#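 20 nM HPGD preincubated 15 min at room temperature with compound in 50 mM Tris-HCl pH 8, 0.01% Tween 20. Started with 1 mM NAD+ and 30 uM prostaglandin E2; NADH fluorescence (360/450 nm) read 5 times over 30-s intervals, last minus first.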
# LMNA splice mod = changes lamin A minigene splicing in HeLa cells | 200,000 tested, 0.01% active | Potency, µM (series often up to 46.1 µM), for inactives: at the highest dose ratio change, negative = inhibition, actives largely listed as inhibitors | AID 1487 | HeLa LMNA splicing GFP/RFP minigene ratio, 48 h; active = well fitted inhibition curve with a large enough effect in the signal ratio, with a control signal flat, not every such curve was filed as active; inconclusive = small, poorly fitted or top-dose-only effect, or effect the other way, or a change in a side signal; the % refers to the signal ratio; also: potency is read from the fitted curve at half-maximal effect
#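 S3 HeLa stable clones carrying a lamin A-EGFP splicing minigene plus DsRed2 were seeded at 600 cells/well in Opti-MEM with 2% FBS, pin-dosed and incubated 48 h at 37°C. Acumen cytometry (488 nm) gave the GFP/RFP total-intensity ratio.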
# Active calls of the source: *; u = inconclusive; x = no result shown; [ ] = dose if it differs, or a comment. An excerpt weighted towards active compounds, which were near 10% of everything screened. Unless noted, calls follow the shape of the dose curve; as a rule, active = well fitted inhibition curve with a large enough effect (not every such curve was filed as active); inconclusive = small, poorly fitted or top-dose-only effect, or another doubt; inactive = no such curve, though single readings can be large or run the other way. Unless noted, % is scaled to controls: 0 for no effect and ±100 for the full control effect.
SMILES,PNC assembly inh,ALDH1A1 inh,12-hLO inh,HPGD block,LMNA splice mod
Cc1ccccc1C(C(=O)NC1CCCCC1)N(C(=O)c1ccccn1)c1cccnc1 (stereo unspecified),x,7%,x,x,x
O=S(=O)(c1ccc(Cl)cc1)N1CCCC1c1nc2ccccc2s1 (stereo unspecified),6,0%,-13%,-2%,0%
c1ccc(-c2nc(-c3ccccc3)c(Nc3ccc4ccccc4c3)o2)cc1,x,8%,0%,-5%,x
COC(=O)/C(=C1/Oc2cc(C)oc(=O)c2S1)C(F)(F)F,-100*,0%,-1%,7.9µM*,u
COc1ccc(-c2cc(C(=O)N3CC4(C)CC3CC(C)(C)C4)no2)cc1 (stereo unspecified),-11,-15%,1%,35µM*,4%
CCCc1cc(C(=O)Nc2cccc(Cl)c2)no1,-26,11%,1%,-18%,-8%
COc1cc(OC)cc(C(=O)N[C@H](C(=O)OCC(=O)c2ccc3c(c2)NC(=O)CO3)C(C)C)c1,30,22µM*,-5%,-20%,-3%
CC1=NN(c2ccccc2)C(=O)/C1=C/c1c(O)n(-c2ccc(F)c(Cl)c2)[nH]c1=O,-116*,14µM*,-6%,-28%,u
O=C1C(=O)c2ccccc2C(O)=C1C1CCC(c2ccc(Cl)cc2)CC1 (stereo unspecified),x,3%,-4%,u,u
C=CCn1c(O)c(N=NC(=S)Nc2ccccc2F)c2ccccc21,x,28µM*,x,x,u
O=C(Nc1nc(-c2ccccc2)cs1)c1cccnc1,11,3%,-6%,-7%,u
NC(CCC(=O)N[C@@H](CS)C(=O)NCC(=O)O)C(=O)O (stereo partly specified),x,12%,-4%,-2%,u
CC1CC1C(=O)OCC(=O)NC(=O)NCc1ccco1 (stereo unspecified),-88*,9%,10%,-10%,7%
COc1cccc(NC(=O)CCS(=O)(=O)c2ccc3c(c2)oc(=O)n3C)c1,x,x,x,x,7%[46 µM]
COc1ccc(C)cc1NC(=O)Cn1c(=O)nc(-c2ccccc2F)c2cc(Cl)ccc21,x,x,x,x,6%[46 µM]
COc1cccc(C2=NOC(C(=O)NCc3ccc(F)cc3)C2)c1 (stereo unspecified),27,12%,-7%,0%,10%
c1ccc(Oc2nc(NC3CCCCC3)c3[nH]cnc3n2)cc1,x,u,-2%[0.00818 µM],-4%,x
Cc1oc2ncn(CC(C)C)c(=O)c2c1C(=O)NCCCN(C)Cc1ccccc1,x,x,x,x,20%[46 µM]
COc1ccc(NC(=O)c2sc(SC)nc2N)cc1,3,-4%,-15%,-7%,-17%
COc1cccc([C@@H]2Oc3ccc(OC)cc3C[C@H]2OC(=O)NS(=O)(=O)c2ccc(C)cc2)c1,x,4%,x,-20%,x
CCc1nnc(NS(=O)(=O)c2ccc(NC(=S)NC(=O)c3ccc(OC)cc3)cc2)s1,-24,18µM*,u,u,5%
Cc1ccc(N2C(=O)CSCC2=O)cc1,u,2%,-6%,-10%,-9%
Cn1cnnc1SCC(=O)NCCC(c1ccccc1)c1ccccc1,-3,-2%,7%,-2%,3%
CC(=O)NCc1ccc(C(=O)CCl)cc1,x,0.35µM*,x,x,x
COC(=O)c1ccc(-c2nn(C)c(=O)c3ccccc23)cc1,-108*,u,0%,u,-13%
SMILES,PNC assembly inh,ALDH1A1 inh,12-hLO inh,HPGD block,LMNA splice mod
Cc1ccc2nc3ccc(N4CCCCCCC4)nn3c(=O)c2c1,u,10µM*,-3%,-27%,14%
Nc1ccccc1C(=O)/C=C\c1ccc2c(c1)OCO2,x,5%[13.5 µM],x,x,x
COc1ccc(NC(=O)C(=O)N2N=C3CCCCC3C2(O)C(F)(F)F)cc1 (stereo unspecified),x,2.8µM*,x,x,x
COc1ccc(NS(=O)(=O)c2cccc(Cl)c2)cc1S(=O)(=O)N1CCCCC1,63,16µM*,-6%,-9%,u
Cc1ccc(Cn2c(SCCN3CCCCC3)nc3c2c(=O)[nH]c(=O)n3C)cc1,u,u,0%,28µM*,-2%
O=C(N/N=C/c1cccc(F)c1)c1c(O)c2c([nH]c1=O)CCCC2,-114*,14%,-1%,-18%,2%
O=C(C1CCC(CNS(=O)(=O)c2cccc3nsnc23)CC1)N1CCN(c2ccccn2)CC1 (stereo unspecified),x,-4%,x,x,x
Cc1ccc(S(=O)(=O)N(C)Cc2cc3ccccc3[nH]c2=O)cc1,-99*,3%,-24%,-22%,8%
Cc1ccccc1OCC(=O)Nc1ccccc1-c1ccccc1,10,8.9µM*,2%,-15%,9%
CCOC(=O)CNc1c(-c2ccc(O)cc2)nc2ccc(Cl)cn12,4,7.1µM*,-5%,-30%,u
CN1CCc2cccc3c2C1Cc1ccc(O)c(O)c1-3 (stereo unspecified),x,u,-6%,5µM*,u
CCOc1cccc(-c2nnc3sc(-c4cccs4)nn23)c1,-127*,-5%,4%,-25%,-2%
O=C1c2ccccc2C(=O)N1CCCSc1nc2ccccc2o1,-10,u,-6%,20µM*,2%
CC(=O)c1cccc(NC(=S)NCCc2ccc(F)cc2)c1,x,-4%,x,x,x
COC(=O)N1CC=CC1(C)C(=O)O (stereo unspecified),x,5%,-2%,-6%,x
CC(=O)Nc1ccc(S(=O)(=O)Nc2nc3ccccc3nc2N2CCCCCC2)cc1,-28,7.1µM*,-11%,-11%,17%
COc1cc([N+](=O)[O-])ccc1NC(=O)CCCOc1cccc(C)c1C,6,14µM*,-6%,-16%,-3%
O=C(CSCc1ccc(F)cc1)N1CCc2c([nH]c3ccccc23)C1c1ccccc1 (stereo unspecified),x,x,x,x,-6%[46 µM]
O=C(c1cc(-c2ccc(Cl)c(Cl)c2)on1)N1CCN(c2ccccc2)CC1,-23,4%,-7%,-4%,1%
Cn1nnc2c(NCc3ccc(Cl)cc3)ncnc21,x,x,x,x,-1%[46 µM]
CC(=O)c1cccc(NC(=S)Nc2ccn(Cc3cccc4ccccc34)n2)c1,x,0.79µM*,x,x,x
N=C(CC(O)COc1ccccc1-c1ccccc1)N1CCCCC1 (stereo unspecified),x,-3%,x,x,x
COC(=O)c1ccc(-n2nnnc2SCc2ccccc2OC)cc1,10,14µM*,-7%,-24%,u
Cc1ccc(C(=O)CCNc2ccc(Cl)cc2)o1,-28,4µM*,2%,-10%,-13%
COc1cc(/C=C2/C(=O)N=C(N)N2C)cc(OC)c1OC,31,u,-6%,16µM*,-5%
O=C(CC(Nc1ccccc1)c1ccc(F)cc1)c1ccccc1 (stereo unspecified),33,-4%,-9%,-4%,u
CC(C)CC1OCCC=CC1C (stereo unspecified),x,6%[13.5 µM],x,x,x
CN=C(C)/C(C(=O)OC)=C(/O)c1ccc(Cl)cc1Cl,x,-2%,x,x,x
CCC1CN(C(=O)Nc2ccccc2C(F)(F)F)c2ccccc2S1 (stereo unspecified),x,x,x,x,1%[46 µM]
